Rows were chosen to be rich in hits. Some 15% of all compounds tested hit in one or more screens of this group.
Gal4-VP16 FLuc: counter-screen for ROR gamma inhibitors: Gal4-VP16 reporter. Drosophila S2 Gal4-VP16 UAS-luciferase, luminescence, 20 h. Potency, µM (titrated, usually from 53.6 µM), for the others: at the highest dose activity, negative = inhibition, hits mostly inhibitors. 310,000 compounds, 3.5% hits;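 further: Gal4-VP16 expression switched on by copper sulfate through the metallothionein promoter; nearly all actives have a fitted effect of over 50% in size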
ALOX12 inh: ALOX12 (human) lipoxygenase inhibition; P18054; purified 12hLO, xylenol orange hydroperoxide absorbance; Potency, µM (series often up to 108 µM), for the others: at the top dose activity change, negative = inhibition, usual class: inhibitors; 580,000 compounds, 1.1% hits
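Purified human 12hLO (150 nM final) in 25 mM Hepes, 0.01% Triton X-100, pH 7.0 was preincubated 15 min at room temperature with compound. Then 40 uM arachidonic acid was added, 30 min. Hydroperoxide was read by Fe-XO absorbance ratio 573/405 nm.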
DT40 TDP1 no CPT: qHTS for Inhibitors of human tyrosyl-DNA phosphodiesterase 1 (TDP1): qHTS in cells in absence of CPT | AID 686978, 2013 | DT40 Tdp1-/- hTDP1 cells, no CPT, ATP luminescence, 48 h | Potency, µM (top dose mostly 46.2 µM), inactives show at the top dose activity change, negative = growth inhibition, most hits filed as inhibitors | 420,000 compounds, 15% hits; further: nearly all actives have a fitted effect of over 55% in size
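Growth of hTDP1-complemented DT40 Tdp1-knockout cells is measured by ATP luminescence after at least 48 hr compound exposure at 37 °C, with DMSO substituting for the 20 nM CPT used in the parallel screen.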
DT40 TDP1 CPT: DT40-hTDP1 cell growth loss with CPT. 420,000 compounds, 12% hits. chicken DT40 Tdp1-/-;hTDP1 cells + 20 nM CPT, ATP luminescence, 48 h. Potency, µM (top dose mostly 46.2 µM), for inactives: at the top dose activity change, negative = growth inhibition, usual class: inhibitors. AID 686979; further: nearly all actives have a fitted effect of over 55% in size
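Chicken DT40 Tdp1-/- cells stably complemented with human TDP1 were seeded at 400 cells/well in medium containing 20 nM camptothecin, exposed to pin-transferred compounds, and grown at 37 °C for at least 48 hr. Viability was read as ATP luminescence.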
ELG1 DNA repair: inhibitors of ELG1-dependent DNA repair in HEK293T cells. HEK293T ELG1-luciferase reporter, luminescence, 16 h; DNA damage induced by 5-fluorouridine. Potency, µM (highest dose often 46.1 µM), without a hit: at the top dose activity change, negative = inhibition, hits mostly inhibitors. 330,000 compounds, 2.3% hits. AID 504467; further: nearly all actives have a fitted effect of over 55% in size
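HEK293T cells expressing luciferase-tagged ELG1 (2,000/well) received 5-Fluorouridine plus compound or DMSO for 16 hr at 37 °C. Luciferase was read by ONE-Glo luminescence after 30 min at room temperature.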
RORg inh: inhibitors of mouse ROR gamma transcriptional activity | P51450 | Potency, µM (top dose mostly 53.6 µM), inactives show top-dose activity change, negative = inhibition, actives largely listed as inhibitors | 310,000 compounds, 5.4% hits | Drosophila S2 Gal4-RORgamma UAS-luciferase reporter, 20 h | AID 2551; further: nearly all actives have a fitted effect of over 60% in size
Target sequence (P51450 whole entry, looked up, the tested form may be a part): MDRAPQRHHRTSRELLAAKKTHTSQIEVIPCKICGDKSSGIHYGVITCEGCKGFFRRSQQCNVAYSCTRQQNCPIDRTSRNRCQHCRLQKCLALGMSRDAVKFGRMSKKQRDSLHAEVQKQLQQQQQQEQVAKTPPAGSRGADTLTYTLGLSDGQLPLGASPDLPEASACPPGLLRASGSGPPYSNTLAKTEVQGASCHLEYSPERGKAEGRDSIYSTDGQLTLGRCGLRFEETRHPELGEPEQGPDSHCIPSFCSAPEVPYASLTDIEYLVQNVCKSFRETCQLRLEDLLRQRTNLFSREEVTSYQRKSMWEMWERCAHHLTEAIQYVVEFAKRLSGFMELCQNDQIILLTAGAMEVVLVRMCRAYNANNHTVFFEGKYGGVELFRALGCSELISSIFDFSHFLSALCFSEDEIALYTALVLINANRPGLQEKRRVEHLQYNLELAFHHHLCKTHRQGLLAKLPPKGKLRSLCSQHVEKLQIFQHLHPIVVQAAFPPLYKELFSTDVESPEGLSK
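Stable Schneider cell line, Gal4 DNA-binding domain fused to ROR gamma, UAS-luciferase. Cmpd 1 hr RT → CuSO4 700 uM final → 20 hr RT → luciferase reagent 10 min → luminescence.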
* hit, by the source's call; i = inactive; ? = inconclusive; / = no result given; [ ] = remark or other dose. The call rests on the fitted dose curve; in most records, active means well fitted curve in the direction sought with a large enough effect; inconclusive means small, poorly fitted or top-dose-only effect, or another doubt; inactive means no such curve, though single readings can be large; an effect the other way counts as inactive or inconclusive. On the % scale 0 is the no-effect control and ±100 the full control effect; potency means the concentration at half of the fitted maximal effect.

SMILES | Gal4-VP16 FLuc | ALOX12 inh | DT40 TDP1 no CPT | DT40 TDP1 CPT | ELG1 DNA repair | RORg inh
Cc1nn2c(c1-c1ccccc1-c1ccccc1)N(Cc1ccc(C(=O)O)s1)CCC2 | / | -1%[176 µM] | / | / | / | /
O=C(Nc1ccc(C(=O)OC[C@@H]2CCCN3CCCC[C@H]23)cc1)c1cccc(Br)c1 | -14% | -9% | 18µM* | ? | 1% | -5%
Fc1ccc(-c2nc3ccc(Cl)cn3c2Cc2ccccc2C(F)(F)F)cc1 | / | -29% | ? | ? | / | /
CCOc1ccc(NC(=O)COC(=O)Cc2ccc(S(=O)(=O)N3CCOCC3)s2)cc1 | -4% | ? | 3% | 10% | 6% | 33%
CCN(CC)C1Oc2cc3c(cc2C(c2cc(OC)c(OC)c(OC)c2)C1C)OCO3 (centres undefined) | / | -1% | 1.2µM* | 2.3µM* | / | /
CCOC(=O)C1=C(COc2ccccc2)NC(=O)NC1c1ccc2ccccc2c1 (centres undefined) | / | ? | 21µM* | 18µM* | / | /
Cc1ccccc1Oc1ccc2c(c1)[C@@H]1C[C@H](N(C)C(=O)NC3CCCCC3)[C@H]([C@H](C)O)C(=O)N1CC2 | / | 7% | ? | ? | / | /
Cn1c(=O)[nH]c(=O)c2c1nc(SCCCc1ccccc1)n2Cc1ccccc1 | / | -7% | / | / | / | /
CCc1ccc(-c2cc3c(=O)[nH]nc(SCC(=O)NC4CCCCC4)n3n2)cc1 | / | 1% | / | / | / | /
NS(=O)(=O)c1cccc(NC(=O)CCC(=O)c2cccs2)c1 | -1% | 0% | -10% | -21% | ? | 8%
CC1=C(C)/C(=N\OC(=O)/C=C/c2ccccc2)C=CC1=O | ? | 0% | 13µM* | 13µM* | 14% | ?
CCOc1ccc(NC(=S)N=Nc2c(O)[nH]c3ccccc23)cc1 | 5µM* | 6% | 7.3µM* | 9.2µM* | ? | 2.2µM*
CCOC(=O)/C(C#N)=C1\C(=O)N(Cc2ccccc2)c2ccccc21 | -7% | ? | 9.2µM* | 9.2µM* | ? | -4%
O=C1c2ccccc2C(Nc2ccc(S(=O)(=O)N3CCOCC3)cc2)N1c1cccnc1 (centres undefined) | 15% | 30% | -20% | -8% | 2% | 13%
O=C(Cc1ccccc1)Nc1ccc(Oc2ccccc2)cc1 | / | -54% | / | / | / | /
CC(C)(C)OC(=O)N1CCC[C@@H]1C(=O)NCc1ccccc1 | / | 0% | / | / | / | /
COc1ccc(Cc2ncc3c(n2)CN(C(=O)c2ccc(Cl)c(C)c2)C3)cc1 | / | 24% | / | / | / | /
COc1ccccc1Oc1c(C)oc2cc(OCC(=O)Nc3cccc(C)c3C)ccc2c1=O | / | -4% | / | / | / | /
Cc1ccc2c(c1)C(=O)N1[C@H]3c4cc(Br)ccc4OC[C@@H]3[C@H](c3ccccc3)[C@]1(C)C(=O)N2 | / | -17% | 23µM* | 23µM* | -9% | /
Cc1noc(C)c1-c1nc(Nc2ccc(F)cc2)c2ccccc2n1 | 1% | 22µM* | 2% | -16% | / | 19%
COCC(=O)N1CCN2C(=O)c3cc(-c4ccc(OC)cc4)ccc3NC(=O)[C@H]2C1 | / | 9%[176 µM] | / | / | / | /
COCCN(CC(=O)NCC1CCCO1)C(=O)CCC(=O)Nc1ccccn1 (centres undefined) | 1% | 1% | 23µM* | 13µM* | 1% | 0%
O=C(Nc1cccnc1)c1sc(Nc2ccccc2F)nc1-c1ccccc1 | -23% | 0% | ? | ? | ? | 9%
CCCC(OC(=O)c1cc(C)nc2ccccc12)C(=O)Nc1cc(C)on1 (centres undefined) | / | -46% | / | / | / | /
COc1cc(NC(=O)CC2SCCNC2=O)cc(OC)c1OC (centres undefined) | / | -1% | / | / | / | /
SMILES | Gal4-VP16 FLuc | ALOX12 inh | DT40 TDP1 no CPT | DT40 TDP1 CPT | ELG1 DNA repair | RORg inh
O=C(COc1ccccc1)NNc1c2ccccc2nc2ccccc12 | -12% | -24% | 13µM* | ? | 21µM* | 13%
Cn1c(=O)n(CCc2ccccc2)c(=O)c2c1nc1n2CCCN1Cc1ccccc1 | 7% | 130% | 13µM* | ? | ? | -21%
CCc1ocnc1C(=O)N1CCC(C2CCN(Cc3cccc(F)c3F)CC2)C1 (centres undefined) | / | 64% | / | / | / | /
O=C(O)c1ccccc1C(=O)OCCCC(F)(F)C(F)(F)F | / | -49% | / | / | / | /
Cc1ccccc1NC(=S)NCc1ccco1 | ? | -16% | -6% | -1% | 6% | 13µM*
COc1ccccc1NC(=O)Nc1nc(CC(=O)NCc2ccccn2)cs1 | / | 14% | 26µM* | ? | ? | /
C=CC(=O)Nc1cccc(N(C)c2ccnc(Nc3ccc(N4CCN(C)CC4)cc3)n2)c1 | / | / | 5.2µM* | ? | / | /
O=C(Nc1ccccc1C(=O)NC1CCCCC1)c1ccccc1 | -2% | 0% | ? | ? | ? | -23%
Cc1cc(=O)n2[nH]c(-c3ccc(C(C)(C)C)cc3)cc2n1 | 22µM* | 20% | 21µM* | 18µM* | ? | ?
Cc1ccc(OCC(=O)Nc2cc(-c3nc4cc(Cl)ccc4o3)ccc2C)c(C)c1 | / | / | -12% | -24% | / | /
Cc1ccc(-c2nnc(-c3ccc(NC(=O)c4ccco4)cc3)o2)cc1 | 4% | 9% | 21µM* | 23µM* | -19% | ?
N#Cc1cccnc1N1CCN(c2nccc(N3CCCC(O)C3)n2)CC1 (centres undefined) | / | 47% | / | / | / | /
O=C(NC(c1ccc(F)cc1)c1ccc2ccccc2n1)C1CCN(Cc2cccc(C(F)(F)F)c2)CC1 (centres undefined) | / | -8% | 5.2µM* | 2.9µM* | / | /
O=C(Nc1ccc2c(c1)OCO2)Nc1ccc2c(c1)OCO2 | 0% | -1% | 7% | -11% | ? | -14%
CC(C)(C)Cc1c(-c2ccc(C#N)cc2)nc2ccc(Cl)cn12 | / | ? | 16µM* | ? | / | /
CC(NC(=S)NCCCN1CCOCC1)C1CC2CCC1C2 (centres undefined) | ? | 3% | ? | ? | -10% | 5.6µM*
CN(C(=O)c1ccc(NC(=O)C2CCCN(C(=O)OC(C)(C)C)C2)cc1)C1CCC1 (centres undefined) | / | 5% | 16µM* | ? | ? | /
Cc1nc(C2CC(O)C2)cc(N(C)Cc2cnc3ccccc3c2)n1 (centres undefined) | / | 25% | / | / | / | /
O=C(NC1CCCCC1)N1CCN(c2ccc([N+](=O)[O-])cc2)CC1 | -15% | i | ? | 13µM* | ? | ?

Compound activity as filed in PubChem BioAssay.
